From the supplement of paper PMC6555819

Tests used:
Test in all cases: PBM binding z-score (relative to random genomic background probes); higher = stronger binding; sequences stand for … in GC…GCGATTGACAGCGTAGAATGAAGG
[1] = system: RARb homodimer (NR concentration 270 nM)
Summary of the method: (§1)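 Ligand-free nuclear receptor dimers were bound for 1 h to custom Agilent 4×180K protein-binding microarrays. Detection used antibodies against each partner (one per run). Binding z-scores rest on regression-normalized fluorescence, with random background probes as the reference.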

[2] = system: RARg:RXRa (NR concentration 270 nM, RXRa partner concentration 90 nM)
Summary of the method: as §1

[3] = system: RARg homodimer (NR concentration 270 nM)
Summary of the method: as §1

[4] = system: RXRa DBDmut IVT, anti-RXR (DBD mutation: RXRa K156A/R161A, NR concentration 90 nM)
Summary of the method: as §1

[5] = system: RXRa homodimer (NR concentration 180 nM)
Summary of the method: as §1

[6] = system: THRa:RXRa (NR concentration 90 nM, RXRa partner concentration 90 nM)
Summary of the method: as §1

[7] = system: THRa homodimer (NR concentration 90 nM)
Summary of the method: as §1

[8] = system: VDR homodimer (NR concentration 270 nM)
Summary of the method: as §1

Sequence	PBM binding z-score [1]	PBM binding z-score [2]	PBM binding z-score [3]	PBM binding z-score [4]	PBM binding z-score [5]	PBM binding z-score [6]	PBM binding z-score [7]	PBM binding z-score [8]
ATCTCTAGGTAGAGATAGTTCAGTGAATGCAAAT	0.368	0.166	0.357	-0.163	0.115	0.148	-0.22	0.338
CCTACTTGGTCAAGGTCACACACGCTATAGGTAC	4.57	4.56	4.86	2.17	4.71	4.06	4.41	3.28
TCTAGTTGGTCACGGAGTTCACACACGACGGGTA	3.11	2.99	2.63	1.79	2.81	1.66	0.539	5.75
TGTCAAAGTTAAAAGGTAACGTAAGTATCCACAC	0.641	1.31	1.09	-0.392	1.22	1.72	-0.237	-0.239
GATACAGGGTCAGCTAGTGGCCAGAGTATGGAAA	2.79	4.73	4.32	1.25	3.81	2.46	0.162	0.556
TTACCAAGGTGCAAGGTCGTTGATGCACGCCTTG	1.21	0.66	0.411	1.33	1.54	1.62	0.68	2.9
ACAGACAGGTGATGAAGGTAACTCCGGCTATCAT	0.376	0.136	0.355	-0.394	0.346	0.328	0.183	-0.00954
TCTAGTTGGACACGGAGGTCACACACGACGGGTA	4.2	3.95	3.96	0.997	4.47	3.6	2.32	2.67
CCGACTGGGGCAGGAAGGTTACCATACCATCCGG	1.15	0.592	0.687	-1.31	0.585	0.142	-0.486	-0.24
ACAGACAGGTGAGTGAAGGTAACTCAACTGGACG	0.036	0.211	0.661	-0.368	0.324	1.75	-0.422	-0.644
ATACCAAGGTGATCGTGAGGTCGTCGATACTAAC	1.61	2.45	0.868	0.301	1.56	3.52	2.54	1.95
CCTACTGGGCCACGAAAGGTCATGGATTCAGTGA	4.94	5.28	4.71	-0.0305	6.03	3.97	1.17	1.35
AATACAAGGTCACTAGGCCAGAGTAGGTACGAAT	4.18	5.73	6.29	3.29	5.53	3.95	2.4	2.75
ATACCAAGGTGATCGTGAGATCGTTGATACTAAC	0.108	0.309	0.133	0.00637	0.0742	0.704	0.421	0.0841
TCTTGTAGATCAATAGAGGTTAAGAAAGTGCGCT	1.1	0.791	0.296	0.705	1.28	2.07	-0.31	0.3
CCTAACGGGTCAAGGTTATAGCACGGGTGGTACG	3.19	4.47	4.4	0.639	4.35	2.8	0.625	1.37
CCGACTGGGGCAGAAAGGCTACCATACCATCCGG	0.243	-0.0591	-0.0697	-0.996	-0.122	-0.836	-0.539	-0.212
CCTAGTTGGTCAGGAGGTCACACTCCGGATATGA	4.21	4.74	4.43	1.03	5.04	3.4	2.46	2.5
TCTGCTAGGTCAACGATGGTCGGCTAATCTGCTA	3.13	3.75	5.24	0.92	2.64	2.7	0.478	-0.232

Sequence	PBM binding z-score [1]	PBM binding z-score [2]	PBM binding z-score [3]	PBM binding z-score [4]	PBM binding z-score [5]	PBM binding z-score [6]	PBM binding z-score [7]	PBM binding z-score [8]
ATATGTAGGTTCGCTGGGGTCATTCAGACTAGGC	3.35	4.07	2.35	3.6	5.54	4.11	3.34	9.1
TTACCAAGGTGAAGGTCGTTGACCCCTCTGTAGA	3.35	3.33	2.12	0.133	4.95	3.6	1.43	1.51
CCGACTGGGGCAGAGGTTACCATACTCAGTACGA	1.64	1.81	1.16	0.0849	2.24	1.14	0.0259	0.131
AGTCAAAGTTCACTAGGTAACGCAAGATTCAGCT	3.66	5.13	6.21	4.25	4.24	2.08	0.154	3.32
ATATGTAGGTTAGCTGGGGTCATACAGACTAGGC	3.9	4.36	3.32	1.64	6.14	5.18	3.83	4.09
CGTCAAAGTTCAAGGTAACCTAACAGAAAGCAGC	4.17	5.43	6.2	4.3	4.71	3.19	1.38	2.84
AGTCAAAGTTCATCTAGGTAACGTGAGATATGCT	3.97	5.63	6.26	4.74	4.89	3.05	0.297	4.95
AGAATGAGGGTAAGATCAGGGAAACAGAATACAT	0.584	0.474	0.611	0.212	0.321	1.54	0.43	0.304
CAAACTAGGTCACAGAGGTCATAGTCCGTGCGTA	5.33	6.83	7.33	3.4	7.32	4.76	3.22	7.02
GCTATTAGTTGAAAGGGCAAACGAATGATTCTCG	1.86	1.24	1.06	0.931	1.38	0.777	-0.332	0.589
GCTTGTAGATCAAGGTTAGGAAAGACTAAGCTAA	-0.185	-0.139	-0.0948	-0.199	0.0572	0.576	-0.327	-0.0771
ATACCAAGCTGATCGTGAGGTCGTTGATACTAAC	1.07	0.355	0.15	0.629	0.837	2.12	1.76	2.35
CGTCCAAGGTCAAGGTCAGTGGAAGAGACTCGAA	5.13	6.64	7.58	3.79	6.05	4.21	3.67	3.15
TCATATAGGTAAATGCTAGGTTAAAGTCCGATCT	0.967	0.772	0.598	1.74	0.914	1.35	0.664	0.441
CAAACTAGGTCACAGAGGTCAAGGTCCGTGCGTA	5.39	7.22	7.73	2.61	7.09	5.05	3.46	4.66
CAGCCTAGGTCAGGGACAGTATAGGAGGAACGTT	2.6	3.02	3.8	0.364	1.77	2.37	0.952	0.0373
TTACCACGGTGAGCTGAGGTCGTTGATCCAACTC	0.63	0.212	-0.116	-0.00262	0.759	3.24	1.31	1.64
CCTATTAGTTGACCATAAGGGCAACCGTAGCTCG	1.93	1.09	1.25	0.707	0.63	1.92	1.29	0.902
ACTTACGCGTCAACGAGGTTATAGCACGCGTATA	0.406	0.413	0.22	0.579	1.09	1.52	0.379	0.536

Sequence	PBM binding z-score [1]	PBM binding z-score [2]	PBM binding z-score [3]	PBM binding z-score [4]	PBM binding z-score [5]	PBM binding z-score [6]	PBM binding z-score [7]	PBM binding z-score [8]
TCTTGTAGATCAATAGCGGTTAAGAAAGTGCGCT	-0.0533	0.105	-0.0407	0.457	0.288	0.011	-0.478	0.0262
CCTTACGGGTCAGTCCAGGTTATAGCATCGGAGT	2.69	3.23	3.53	0.751	2.55	4.66	0.627	1.12
CCTCGGAGAACAACAGGAGGTCAGAGCTGCCAGA	2.85	1.99	1.83	0.121	1.86	2.02	0.641	0.996
CTCGAAAGCTCGGTTGAGGTGAGTATACGGATAA	-0.282	-0.264	-0.254	-0.28	-0.256	1.85	1.03	-0.293
CCTGACGGGTCACGAGGTTATAGCACGACGAGCG	3.55	5.83	5.33	1.42	6.19	3.3	1.14	1.87
GATACAGGGCCAAGGCCAGAGTACGCGTATTGAT	0.738	0.109	0.599	-0.254	0.197	-0.171	-0.281	-0.147
CCGACTGGCGCAAGGTTACCATAACGCACAGCCA	0.818	0.543	0.602	0.0804	0.892	1.23	0.443	-0.0582
CGTCCAAGGTCAAAGAGGTCAGTGAATGCCGAGT	5.66	7.1	7.62	4.35	7.47	4.48	3.36	6.32
GCGACTGGGGCAAAGCAGGTTAGCATAAGGTTGG	0.654	0.256	0.429	-0.341	0.0651	2.28	-0.225	-0.542
TAGCCTAGGGCATGGGCCAGTATACCACGCGAAC	0.79	0.484	0.834	-1.24	0.135	-0.0791	0.0268	-0.21
TCTAGCAGGCCAGAGCGTCACTCAAGAGGTACGG	-0.99	-0.32	-0.282	-0.0985	-0.0625	-1.43	-1.22	-0.792
TCTTGTAGATCAAACGTTAAGAAAGCCGAAGCCT	-0.779	-0.146	-0.238	0.749	0.138	-0.412	-0.567	-0.573
CGAACGAGGGCATGAGTTGATAGGAAATGCCGAT	0.511	1.1	1.71	2.4	0.923	1.07	-0.419	1.41
GCTAGGAGGACAAGGTCAGAGCTTTGTCCGTAGA	3.1	3	3.49	0.861	2.29	2.83	1.21	0.639
ACTATTAGATGACTTAGGGCAACCGATACGACGC	1	0.918	1.25	0.754	0.767	1.04	0.469	0.377
ACTTGCAGGCCAAGGGTCACTCAAGATTAGTCCG	4.01	4.38	3.9	0.954	4.47	2.89	0.244	1.36
ACTATTAGTTGAGACGAGGGCAAGCGATAGGTTG	1.06	0.352	0.635	0.63	0.484	2.28	0.357	0.593
TAGCCTGGGTCATTCAGGGGCCAGTATAGAAAGC	2.55	6.03	3.76	1.25	3.24	3.34	-0.502	0.911
